In the library only some 5.7% were active in any assay of this set; here they are far more common.
Myeloid diff 2 – induction of myeloid progenitor differentiation, primary screen, cell-based, flow cytometry, MLPCN library; ER-HoxA9 myeloid progenitors, lysozyme-GFP differentiation; calls only at 10 µM; hit rate 1% among 360,000; AID 624256, 2012;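 active = normalized GFP-positive differentiation at or above the plate's own cutoff, the solvent-only control mean plus 3 SD; inconclusive = no clear call, values can overlap the other calls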;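 note: cells exposed to compound for four days before flow analysis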
MPTP block – mitochondrial permeability transition pore inhibitors, primary screen, biochemical, isolated mouse mitochondria, absorbance. Ca2+ swelling absorbance, 30 min. inhibition, % at 10 µM. hit rate 1.4% among 360,000;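 active = inhibition of 50% or more, scaled per plate between neutral and stimulator controls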;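 note: 0% = DMSO wells given calcium and 100% = 1 mM EGTA wells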
FAS TE block – FAS thioesterase domain inhibitors, primary screen, biochemical, fluorescence intensity, uHTS; Fatty acid synthase (Homo sapiens), P49327; recombinant FAS-TE, OMFH fluorogenic substrate, fluorescence endpoint; inhibition, % at 15 µM; hit rate 0.67% among 360,000;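 active = compounds whose normalised, plate-corrected inhibition of enzyme fluorescence in the single-dose primary screen is 50% or more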;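 note: 0% = DMSO with enzyme and 100% = substrate without enzyme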
Target sequence (P49327 whole entry, looked up, the tested form may be a part): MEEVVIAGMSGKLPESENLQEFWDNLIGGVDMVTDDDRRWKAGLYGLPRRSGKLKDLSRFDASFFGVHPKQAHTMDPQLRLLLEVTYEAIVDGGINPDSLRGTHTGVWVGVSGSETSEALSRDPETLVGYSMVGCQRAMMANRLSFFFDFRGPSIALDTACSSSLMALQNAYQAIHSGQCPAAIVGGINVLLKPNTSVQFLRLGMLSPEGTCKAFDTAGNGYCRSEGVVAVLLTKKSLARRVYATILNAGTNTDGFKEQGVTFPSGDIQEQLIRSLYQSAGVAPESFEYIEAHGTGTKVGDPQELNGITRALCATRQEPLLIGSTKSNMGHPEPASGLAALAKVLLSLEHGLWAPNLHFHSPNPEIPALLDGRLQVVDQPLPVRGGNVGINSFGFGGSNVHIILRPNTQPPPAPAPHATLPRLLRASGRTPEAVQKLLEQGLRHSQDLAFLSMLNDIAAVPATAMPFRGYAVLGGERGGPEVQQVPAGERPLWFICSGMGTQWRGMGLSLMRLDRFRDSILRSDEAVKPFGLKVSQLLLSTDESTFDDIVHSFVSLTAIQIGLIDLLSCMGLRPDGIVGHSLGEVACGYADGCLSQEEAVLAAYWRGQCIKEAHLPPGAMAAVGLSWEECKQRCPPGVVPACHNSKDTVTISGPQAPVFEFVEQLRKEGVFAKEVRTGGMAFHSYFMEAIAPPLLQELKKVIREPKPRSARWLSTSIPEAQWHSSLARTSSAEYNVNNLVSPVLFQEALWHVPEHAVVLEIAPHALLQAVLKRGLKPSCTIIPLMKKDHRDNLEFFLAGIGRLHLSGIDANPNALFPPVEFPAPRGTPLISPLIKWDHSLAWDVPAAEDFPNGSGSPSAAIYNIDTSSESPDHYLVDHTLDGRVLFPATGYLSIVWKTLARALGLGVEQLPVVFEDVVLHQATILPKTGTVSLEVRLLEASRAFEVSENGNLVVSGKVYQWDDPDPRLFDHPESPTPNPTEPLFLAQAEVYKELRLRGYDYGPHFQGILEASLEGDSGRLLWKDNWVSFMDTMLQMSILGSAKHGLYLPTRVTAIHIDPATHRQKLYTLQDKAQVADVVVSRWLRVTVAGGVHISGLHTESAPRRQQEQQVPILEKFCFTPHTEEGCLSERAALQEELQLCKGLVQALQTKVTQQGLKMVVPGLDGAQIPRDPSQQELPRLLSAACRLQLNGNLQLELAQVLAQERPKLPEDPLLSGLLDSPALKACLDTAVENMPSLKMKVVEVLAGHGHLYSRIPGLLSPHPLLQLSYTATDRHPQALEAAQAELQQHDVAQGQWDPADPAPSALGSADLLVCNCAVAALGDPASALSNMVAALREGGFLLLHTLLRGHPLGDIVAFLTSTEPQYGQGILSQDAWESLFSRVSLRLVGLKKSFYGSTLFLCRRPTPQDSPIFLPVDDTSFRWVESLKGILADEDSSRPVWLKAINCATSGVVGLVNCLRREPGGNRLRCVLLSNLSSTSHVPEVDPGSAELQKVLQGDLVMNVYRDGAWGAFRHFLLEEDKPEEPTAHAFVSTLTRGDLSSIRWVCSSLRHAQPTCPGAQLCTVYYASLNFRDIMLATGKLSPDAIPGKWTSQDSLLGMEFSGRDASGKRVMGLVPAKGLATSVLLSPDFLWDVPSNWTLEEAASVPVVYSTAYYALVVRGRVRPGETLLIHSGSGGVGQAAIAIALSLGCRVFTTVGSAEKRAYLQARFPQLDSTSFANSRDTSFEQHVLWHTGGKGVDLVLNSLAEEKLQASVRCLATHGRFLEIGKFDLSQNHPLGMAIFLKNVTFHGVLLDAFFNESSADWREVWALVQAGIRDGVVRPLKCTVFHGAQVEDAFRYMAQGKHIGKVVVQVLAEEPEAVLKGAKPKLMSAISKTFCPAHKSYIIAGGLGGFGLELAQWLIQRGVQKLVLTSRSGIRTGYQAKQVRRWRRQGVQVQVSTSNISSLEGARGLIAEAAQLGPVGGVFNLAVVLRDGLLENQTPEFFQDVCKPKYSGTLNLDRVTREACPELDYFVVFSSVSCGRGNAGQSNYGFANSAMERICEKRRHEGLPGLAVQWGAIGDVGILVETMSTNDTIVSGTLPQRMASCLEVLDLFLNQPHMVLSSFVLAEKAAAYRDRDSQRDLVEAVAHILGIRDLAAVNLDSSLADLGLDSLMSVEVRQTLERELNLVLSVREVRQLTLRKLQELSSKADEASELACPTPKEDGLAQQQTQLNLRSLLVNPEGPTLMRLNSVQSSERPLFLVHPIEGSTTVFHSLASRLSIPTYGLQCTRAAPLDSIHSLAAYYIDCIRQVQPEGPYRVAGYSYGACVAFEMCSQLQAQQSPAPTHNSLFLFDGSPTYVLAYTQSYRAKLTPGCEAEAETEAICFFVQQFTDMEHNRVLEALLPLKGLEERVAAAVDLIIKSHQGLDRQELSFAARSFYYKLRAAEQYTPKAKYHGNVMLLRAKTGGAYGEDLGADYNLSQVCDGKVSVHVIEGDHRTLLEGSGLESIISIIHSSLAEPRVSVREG
NR3A LBD binder – binders of NR3A ligand-binding domain, primary screen, biophysical, differential scanning fluorimetry, uHTS | Tm shift relative to glycine control, % at 25 µM | AID 1259313, 2017 | hit rate 2.5% among 340,000 | NR3A LBD differential scanning fluorimetry, Tm shift; 0% = protein alone, 100% = glycine-bound protein;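 active = melting temperature shift of at least 10% of the positive control shift, at one fixed dose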
rCAG RNA binder – binders of r(CAG) RNA repeats, primary screen, biochemical, fluorescence | r(CAG) RNA repeat, TO-PRO-1 dye displacement fluorescence | inhibition, % at 3 µM | hit rate 1.3% among 370,000;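 active = inhibition above the plate cutoff, the mean of all test compounds on that plate plus 3 SD, cut at about 35% in these data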;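 note: 0% = DMSO alone and 100% = 100 µM mitoxantrone as full dye displacement; higher means more dye released from RNA so lower well fluorescence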
* marks the source's active call; other numbers are inactive results; i = inactive; ? = inconclusive; . = no result given; + = active, no number.

SMILES	Myeloid diff 2	MPTP block	FAS TE block	NR3A LBD binder	rCAG RNA binder
Cc1ccc(N2CC(=O)N(NC(=O)Nc3ccc(Cl)c(Cl)c3)CC2=O)cc1	i	-3	-3	13*	2
Cc1cccc(COc2ccc(/C=N/NC(=O)c3nnn(-c4nonc4N)c3COc3ccc(F)cc3)cc2)c1	i	2	20	25*	2
Cc1ccc(C(=O)O/N=C\c2ccc(N3CCCCC3)c([N+](=O)[O-])c2)cc1	i	0	24	-1	5
COc1ccc(CN2C(=O)Cc3c2nc(N)c2c(N)nc(N4CCOCC4)c(C#N)c32)cc1	i	2	4	2	27
COc1cccc(/C=C2\SC(=S)N(N3C(=O)CCCC3=O)C2=O)c1	i	-1	-4	24*	8
CC1OC(CCc2cccc(Cl)c2)Cc2[nH][nH]c(=O)c21 (stereo not given)	i	0	-16	.	8
Cc1ccc2cc(C#N)c(N3CCCN(S(=O)(=O)c4ccccc4)CC3)nc2c1C	i	0	4	11*	3
O=C(Cn1nnc(N2CCCCC2)n1)NN=Cc1ccccc1O	.	.	.	.	5
COC(=O)c1ccc(=O)c2nc3/c(=C/O)c(O)cc(=O)c3[nH]c12	i	5	30	-6	69*
O=C(CNc1ccccc1F)Nc1cc(S(=O)(=O)N2CCCCC2)ccc1Cl	i	2	20	-7	4
CSc1cccc(N2CC(C(=O)N(Cc3nnc(-c4ccccc4Cl)o3)C3CC3)CC2=O)c1 (stereo not given)	+	2	14	1	-6
COc1cc(C)ccc1OCCOc1c(C)cc(Cl)cc1Cl	i	1	17	10*	-1
COc1cc(NC(=O)C2CCCN(S(=O)(=O)c3ccc(C)c(C)c3)C2)cc(OC)c1 (stereo not given)	.	.	.	.	4
Cc1ccc(-c2cc(C(=O)N=Nc3c(O)[nH]c4ccccc34)[nH]n2)cc1C	.	.	.	.	27
O=C(COc1ccc(Br)cc1)Nc1ccc(C(=O)Nc2ccccc2C(=O)O)cc1	i	2	7	11*	20
Cc1cc(C)cc(NS(=O)(=O)c2ccc(NC(=S)NC(=O)c3ccc(Br)o3)cc2)c1	i	1	15	18*	24
O=C(NCCc1ccccc1)OCc1cn(-c2cccc(Cl)c2)nn1	.	.	.	.	3
COc1ccc(F)cc1C1=CC(=O)C[C@H](c2ccc3c(c2)OCO3)C1	+	-1	30	-4	-5
CCOC(=O)C1(CCc2ccccc2)CCN(Cc2ccc(OC)cc2)CC1	i	0	-8	-2	-7
Cc1ccc2nc(NC(=O)Cc3cccs3)sc2c1	i	-1	7	-6	0
COc1ccc(Cl)cc1C(=O)NC(=S)Nc1cc(-c2nc3ccccc3[nH]2)ccc1C	i	3	29	18*	23
Nc1nonc1-n1nnc(C(=O)N/N=C/c2ccc(OCc3ccccc3F)cc2)c1CN1CCCCC1	i	3	23	16*	4
CN(C(=O)c1cccc(NC(=O)Cc2ccc(NC(=O)C3CCN(S(=O)(=O)c4cccc([N+](=O)[O-])c4)CC3)cc2)c1)C1CCC1	i	0	2	-6	15
C/C(=N\N=C\c1ccccc1F)c1nnn(-c2nonc2N)c1C	i	2	-4	25*	-1
Cc1ccc(C[n+]2ccccc2)cc1	+	-2	-10	1	1
SMILES	Myeloid diff 2	MPTP block	FAS TE block	NR3A LBD binder	rCAG RNA binder
O=C(CN1CCCCC1)Nc1ccc(S(=O)(=O)N2CCOCC2)cc1	i	-1	-6	2	-6
CC(C)Cn1c(N)c(C(=O)COC(=O)c2ccc(Cl)cc2)c(=O)n(C)c1=O	i	0	16	-1	-3
O=C(c1ccc(Cl)c([N+](=O)[O-])c1)N(c1ccccn1)c1ccccn1	i	0	-1	15*	-2
CC(C)CC1(C)NC(=O)NC1=O (stereo not given)	i	-1	-5	11*	2
Cc1ccc(CSc2ccc(-c3cccs3)nn2)cc1	i	3	-2	14*	-2
O=C(N/N=C/C=C\c1ccccc1[N+](=O)[O-])c1cc(-c2ccccc2)nc2ccccc12	i	8	5	10*	4
CCN(CC)CCCNC(=O)CSc1nnc(-c2ccncc2)n1-c1ccc(OC)cc1	.	.	.	.	0
O=C(c1ccc2c(=O)n(Cc3ccc(Cl)cc3)c(=S)[nH]c2c1)N1CCCC1	i	-2	-6	-6	0
CC(=O)Nc1ccc(/C(N=Nc2ccccc2)=N/N=C(N)N)cc1	i	2	-13	-5	8
O=C(C1=C(O)/C(=C/c2ccc(O)cc2)CCC1)C(F)(F)F	i	5	5	12*	10
S=c1[nH]nc(-c2cc(-c3ccccc3)n[nH]2)n1/N=C/C=C/c1ccccc1	i	2	5	7	25
COCC(C)n1c(C)cc(C(=O)COC(=O)CN=C2NS(=O)(=O)c3ccccc32)c1C (stereo not given)	i	7	-9	10*	-1
COc1cccc(NC(=O)NC2CC(=O)N(c3ccc4c(c3)OCCO4)C2)c1 (stereo not given)	i	1	-2	-1	-4
CN(C)S(=O)(=O)c1cccc(NC(=O)CCc2nc3cc(S(=O)(=O)N4CCOCC4)ccc3n2C)c1	i	0	5	0	15
CCOc1[nH]n(-c2ccc(Cl)cc2)c(=O)c1C=Nc1ccc(OC)cc1	+	4	31	-7	0
CCOc1cc(/C=C2/C(=N)N3N=C(CC)SC3=NC2=O)ccc1OC(=O)c1ccco1	i	1	-2	-9	22
Cc1nc2ccc([N+](=O)[O-])cc2s1	i	-3	-5	-3	3
Cc1ccc([N+](=O)[O-])cc1NC(=O)C1CCCC1	i	0	15	-1	-3
C=CCNC(=S)N/N=C/c1ccc(-c2ccc(Br)cc2)o1	i	1	28	16*	9
O=C(Nc1ccc2c(c1)oc1ccccc12)c1ccc(Br)o1	i	0	16	29*	15
COc1cccc(Nc2nc(-c3ccccc3O)nc3ccccc23)c1	i	4	23	32*	11
COc1c(Br)cc([N+](=O)[O-])c(OC)c1C(=O)NC(=O)Nc1c(Cl)cccc1Cl	i	4	35	-13	0
COc1ccccc1Nc1ccc(NC(=O)c2cccc([N+](=O)[O-])c2C)cc1	i	4	31	19*	15
O=C(NC1CCCc2ccccc21)c1ccc(Br)cc1 (stereo not given)	i	0	7	1	4
Cc1cc(C)n(-c2nc3ccccc3nc2N2CCN(S(=O)(=O)c3ccc4ccccc4c3)CC2)n1	i	-1	67*	0	4
COc1ccc2oc(C(=O)Nc3nc(C)cs3)c(C)c2c1	i	1	3	20*	9
Cc1[nH]c2ccccc2c1C(=O)COC(=O)c1c(-c2ccccc2Cl)noc1C	i	11	18	24*	2
Nc1cc(-c2ccc(Cl)cc2)nn1S(=O)(=O)c1cccc2nsnc12	i	1	16	19*	8
